Reference: PubChem BioAssay (NCI)
Compounds without any hit were thinned out: in the full panel of roughly 83,000, 20% have a hit.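 Method: cells in 96-well plates; compound added at one concentration; 48 h incubation; percent growth measured; values under 10 scored active.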 A number with no mark means an inactive call. The source made the active and inactive calls.

tested on: OVCAR-5 ovarian; assay: NCI-60 one-dose screen, 48 h (100 = growth as untreated, 0 = no growth, -100 = all killed); details: 10 µM unless noted

Compound | growth
Cc1cc(C)n(C(=O)c2nn(-c3ccc(Cl)cc3)cc2O)n1 | 64.1%
C[n+]1ccc(Nc2ccc(NC(=O)c3ccc(Nc4cc[n+](C)c5ccc(N)cc45)cc3)cc2)cc1 | 90.6%
COc1ccc(-c2nnc(COc3ccc(NC(=O)Nc4cc(C(F)(F)F)cc(C(F)(F)F)c4)cc3F)o2)cc1 | 29%
O=C1c2ccccc2-c2c1nc1ccccc1[n+]2[O-] | 94.9%
Oc1ccccc1/C=N\Nc1ccccc1 | 55.5%
O=C(O)c1ccc(NC(=O)c2ccc(Nc3ccnc(C(F)(F)F)c3)cc2)cc1 | 107%
CSc1nnc(C2=CC(=O)c3ccccc3C2=O)n1-c1ccccc1 | 113%
COC(=O)[C@]12CC[C@@H](C)[C@H](C)[C@@H]1C1=CC[C@@H]3[C@@]4(C)C=C(O)C(=O)[C@@]5(C)COC(=C54)C[C@@]3(C)[C@]1(C)CC2 | -26.9% (active)
O=C(Nc1cccc2ccccc12)c1cc2c(cc1Br)OCO2 | 96.8%
COc1ccc(OC)c(NC(=O)c2cc3oc4ccccc4c3cc2O)c1 | 103%
COc1ccc2[nH]cc(/C=C3/C(=O)Nc4ccc(Cl)cc43)c2c1 | 78.1%
O=c1[nH]c(=O)n(C2CC(O)C(CO)O2)cc1C(F)(F)F (centres undefined) | 54.5%
CN1CCN(Cc2ccc(NC(=O)c3[nH]ncc3Nc3ccnc4ccnn34)cc2)CC1 | 94%
Nc1cc(Cl)c(S(N)(=O)=O)cc1S(N)(=O)=O | 102%
Cc1cc(O)c2c(c1)C[C@H]1[C@@H]3CC[C@H]4CC(=O)CC[C@]4(C)[C@H]3CC(=O)[C@]21C | 79.7%
COc1ccccc1[C@H]1c2[nH]c3ccccc3c2C[C@H]2C(=O)N(CCCCCCC(=O)NO)CC(=O)N12 | 26.4%
c1csc([C@@H]2C[C@@H]3Cc4ccc5ccccc5c4N2O3)c1 | 89.9%
O=C(Nc1cccc([N+](=O)[O-])c1)c1cccc(C(=O)Nc2cccc([N+](=O)[O-])c2)c1 | 95.6%
CN(CC(=O)Nc1nc2ccccc2[nH]1)S(=O)(=O)c1ccc(Cl)cc1 | 96.4%

Compound | growth
OCc1nnn(-c2ccccc2)c1CO | 112%
Cc1cc2c(cc1[N+](=O)[O-])NC(CNC(C)C)CC2 (centres undefined) | 88.7%
CO[C@H]1/C=C/O[C@@]2(C)Oc3c(C)c(O)c4c(O)c(c(/C=N/N5C(C)CN(Cc6ccccc6)CC5C)c(O)c4c3C2=O)NC(=O)/C(C)=C\C=C\[C@H](C)[C@H](O)[C@@H](C)[C@@H](O)[C@@H](C)[C@H](OC(C)=O)[C@@H]1C (some centres undefined) | 99.1%
COc1ccc(C(=O)Nc2nc(-c3ccc(Cl)cc3)cs2)cc1 | 87%
Cn1cc(-c2csc(-c3cn(C)c4ncccc34)n2)c2cc(Br)cnc21 | 88.1%
CCCCSc1cc(C)nc(N)n1 | 94%
CCCc1cc(=O)n2c(C(=O)Nc3ccccc3OC)c(C(=O)Nc3ccc(F)cc3)sc2n1 | 57.8% [30 µM]
O=[N+]([O-])c1ccc2c(c1)S(=O)c1cc([N+](=O)[O-])ccc1N2 | 95.3%
C=C(C)[C@H]1CC/C(C)=C/CC[C@]2(C)O[C@H]2CC/C(C=O)=C\C1O (some centres undefined) | 101%
C[C@@H]1CC[C@H]2[C@@H](C)C(O)O[C@@H]3O[C@]4(C)CC[C@@H]1[C@]32OO4 (some centres undefined) | 26.5%
O=C1Nc2ccccc2C12Nc1cc(Cl)ccc1S2 (centres undefined) | 104%
O=C(Oc1ccc[nH]c1=O)c1cccc(Cl)c1 | 97.5%
CN(C)c1ccc(/C=C\c2ccnc3ccccc23)cc1 | 65%
CCOC(=O)/C=C(/C)Sc1cc(O)c2ccccc2c1O | 93%
CCC(C)CC(C)C(=O)c1c(O)ccn(O)c1=O (centres undefined) | 72.8%
NC(=O)c1ccccc1NC(=O)c1ccccc1Cl | 108%
CCS(=O)(=O)OCCCl | 80.8%
COC(=O)CC1=C(C)/C(=C/c2[nH]c(-c3ccc[nH]3)cc2OC)N=C1C | 18.7%

tested on: OVCAR-4 ovarian; assay: as above; details: 10 µM unless noted

Compound | growth
Cc1cc(C)n(C(=O)c2nn(-c3ccc(Cl)cc3)cc2O)n1 | 67.7%
C[n+]1ccc(Nc2ccc(NC(=O)c3ccc(Nc4cc[n+](C)c5ccc(N)cc45)cc3)cc2)cc1 | 103%
COc1ccc(-c2nnc(COc3ccc(NC(=O)Nc4cc(C(F)(F)F)cc(C(F)(F)F)c4)cc3F)o2)cc1 | 19.2%
O=C1c2ccccc2-c2c1nc1ccccc1[n+]2[O-] | 115%
Oc1ccccc1/C=N\Nc1ccccc1 | 84%
O=C(O)c1ccc(NC(=O)c2ccc(Nc3ccnc(C(F)(F)F)c3)cc2)cc1 | 103%
CSc1nnc(C2=CC(=O)c3ccccc3C2=O)n1-c1ccccc1 | 99.2%
COC(=O)[C@]12CC[C@@H](C)[C@H](C)[C@@H]1C1=CC[C@@H]3[C@@]4(C)C=C(O)C(=O)[C@@]5(C)COC(=C54)C[C@@]3(C)[C@]1(C)CC2 | -39.1% (active)
O=C(Nc1cccc2ccccc12)c1cc2c(cc1Br)OCO2 | 83.5%
COc1ccc(OC)c(NC(=O)c2cc3oc4ccccc4c3cc2O)c1 | 91.4%
COc1ccc2[nH]cc(/C=C3/C(=O)Nc4ccc(Cl)cc43)c2c1 | 51.5%
O=c1[nH]c(=O)n(C2CC(O)C(CO)O2)cc1C(F)(F)F (centres undefined) | 78.1%
CN1CCN(Cc2ccc(NC(=O)c3[nH]ncc3Nc3ccnc4ccnn34)cc2)CC1 | 62.1%
Nc1cc(Cl)c(S(N)(=O)=O)cc1S(N)(=O)=O | 96.6%
Cc1cc(O)c2c(c1)C[C@H]1[C@@H]3CC[C@H]4CC(=O)CC[C@]4(C)[C@H]3CC(=O)[C@]21C | 109%
COc1ccccc1[C@H]1c2[nH]c3ccccc3c2C[C@H]2C(=O)N(CCCCCCC(=O)NO)CC(=O)N12 | 58.1%
c1csc([C@@H]2C[C@@H]3Cc4ccc5ccccc5c4N2O3)c1 | 87.7%
O=C(Nc1cccc([N+](=O)[O-])c1)c1cccc(C(=O)Nc2cccc([N+](=O)[O-])c2)c1 | 56.9%
CN(CC(=O)Nc1nc2ccccc2[nH]1)S(=O)(=O)c1ccc(Cl)cc1 | 93.6%

Compound | growth
OCc1nnn(-c2ccccc2)c1CO | 99.2%
Cc1cc2c(cc1[N+](=O)[O-])NC(CNC(C)C)CC2 (centres undefined) | 95.1%
CO[C@H]1/C=C/O[C@@]2(C)Oc3c(C)c(O)c4c(O)c(c(/C=N/N5C(C)CN(Cc6ccccc6)CC5C)c(O)c4c3C2=O)NC(=O)/C(C)=C\C=C\[C@H](C)[C@H](O)[C@@H](C)[C@@H](O)[C@@H](C)[C@H](OC(C)=O)[C@@H]1C (some centres undefined) | 89.8%
COc1ccc(C(=O)Nc2nc(-c3ccc(Cl)cc3)cs2)cc1 | 108%
Cn1cc(-c2csc(-c3cn(C)c4ncccc34)n2)c2cc(Br)cnc21 | 92.1%
CCCCSc1cc(C)nc(N)n1 | 98.1%
CCCc1cc(=O)n2c(C(=O)Nc3ccccc3OC)c(C(=O)Nc3ccc(F)cc3)sc2n1 | 36.2% [30 µM]
O=[N+]([O-])c1ccc2c(c1)S(=O)c1cc([N+](=O)[O-])ccc1N2 | 100%
C=C(C)[C@H]1CC/C(C)=C/CC[C@]2(C)O[C@H]2CC/C(C=O)=C\C1O (some centres undefined) | 109%
C[C@@H]1CC[C@H]2[C@@H](C)C(O)O[C@@H]3O[C@]4(C)CC[C@@H]1[C@]32OO4 (some centres undefined) | 40.2%
O=C1Nc2ccccc2C12Nc1cc(Cl)ccc1S2 (centres undefined) | 70.4%
O=C(Oc1ccc[nH]c1=O)c1cccc(Cl)c1 | 54.6%
CN(C)c1ccc(/C=C\c2ccnc3ccccc23)cc1 | 68.2%
CCOC(=O)/C=C(/C)Sc1cc(O)c2ccccc2c1O | 51.1%
CCC(C)CC(C)C(=O)c1c(O)ccn(O)c1=O (centres undefined) | 30.3%
NC(=O)c1ccccc1NC(=O)c1ccccc1Cl | 98.3%
CCS(=O)(=O)OCCCl | 100%
COC(=O)CC1=C(C)/C(=C/c2[nH]c(-c3ccc[nH]3)cc2OC)N=C1C | 10.5%
